Data on five compounds can be found in PubChem BioAssay.

The structures appear in SMILES notation. Active and inactive are the calls of the source.

Assay [1] concerns Plasmodium falciparum Sir2 (PF13_0152, Sir2A). Briefly: Plasmodium falciparum Sir2A binding compounds – biochemical, small-molecule microarray, 635 nm fluorescence, primary screen (AID 1098).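 Note: score merges spot fluorescence intensity with its signal-to-noise ratio.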 Particulars: fluorescence 635 nm, higher = more signal.
Assay [2] in a line: probe aDKK1 binding to arrayed compounds – biochemical, biotinylated probe, 635/667 nm fluorescence, primary screen (AID 1099).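 Note: score merges 667nm spot fluorescence with signal to noise across triplicate slides.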 The note with it: small-molecule microarray, higher = more signal.
Assay [3] in a line: probe aCHRDL2 binding to arrayed compounds – biochemical, biotinylated probe, 635/667 nm fluorescence, primary screen (AID 1100). Particulars: small-molecule microarray, higher = more signal.
Assay [4] in a line: change in splice reporter luminescence, either direction, cell-based, HEK293, spliceosome inhibition project, primary screen (AID 1101).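 Note: HEK293 cells carrying a splicing-competent luciferase reporter gene; test concentration not given here.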 Particulars: HEK293 splicing luciferase reporter, 24 h, higher = more signal, called active from +8 up or from −8 down. A general note: In a reporter assay the amount or activity of a reporter protein is the signal.
The target in assay [5] is Fibroblast growth factor 10 (Homo sapiens) (UniProt O15520). Put plainly: compounds binding fibroblast growth factor 10 – biochemical, small-molecule microarray, 635 nm fluorescence, primary screen (AID 1102). The note with it: FGF10 binding, fluorescence 635 nm, higher = more signal.
Assay [6] has as its system glycogen synthase kinase-3 (GSK3A per assay name; protocol says GSK3B). Briefly: compounds binding glycogen synthase kinase-3 – biochemical, small-molecule microarray, 635 nm fluorescence, GSK3A, primary screen (AID 1103). Note: the record names both GSK3A and GSK3B. Particulars: fluorescence 635 nm, higher = more signal.
Assay [7] addresses Epidermal growth factor receptor (Homo sapiens) (UniProt P00533). Put plainly: compounds binding epidermal growth factor receptor – biochemical, small-molecule microarray, 635 nm fluorescence, primary screen (AID 1104).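 Note: score merges 667 nm emission intensity with spot signal to noise over triplicate slides.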 The note with it: EGFR binding, higher = more signal.
The target in assay [8] is Follistatin-related protein 3 (Homo sapiens) (UniProt O95633). Briefly: compounds binding follistatin-related protein 3 – biochemical, small-molecule microarray, 635 nm fluorescence, primary screen (AID 1105).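 Note: score merges emission near 667 nm and signal to noise per printed spot across three slides.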 Particulars: FSTL3 binding, higher = more signal.
Assay [9] has as its target Dickkopf-related protein 1 (Homo sapiens) (UniProt O94907). Put plainly: small molecules binding DKK1 protein – biochemical, small-molecule microarray, 635 nm fluorescence scan, primary screen (AID 1106).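 Note: score merges emission near 667 nm with signal to noise over three replicate slides.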 Particulars: higher = more signal.
For assay [10], the system named is Inhibin beta A chain (activin A). Briefly: small molecules binding activin A – biochemical, small-molecule microarray, 635 nm fluorescence scan, primary screen (AID 1107).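 Note: mouse activin A protein probed at 4.33 µg/mL on printed slides; score merges bound-protein fluorescence near 667 nm with spot signal-to-noise.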 Particulars: INHBA, higher = more signal.
Assay [11] deals with Human papillomavirus type 1a protein E7 (residues 44-93). Put plainly: small molecules binding HPV E7 44-93 – biochemical, small-molecule microarray, residues 44-93, 635 nm fluorescence, primary screen (AID 1108).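 Note: E7 fragment applied at 1 µg/mL in TBST for 1 h at 4 C; score combines spot fluorescence with its signal to noise ratio.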 Particulars: fluorescence 635 nm, higher = more signal.
Assay [12] can be described thus: hepatitis C replication reporter changes, two-sided – Huh7 cells, luciferase reporter, HCV replication inhibitor project, primary screen (AID 1109).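 Note: huh7 hepatoma cells harbouring a luciferase neomycin HCV replicon reporter; luciferase luminescence as measure of HCV replicon replication; test concentration not given here.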 Particulars: Huh7 HCV replicon luciferase reporter, 48 h; higher = more signal.
Assay [13] has as its target Left-right determination factor 2 (Homo sapiens) (UniProt O00292). Put plainly: small molecules binding LEFTY2 protein – biochemical, small-molecule microarray, 635 nm fluorescence scan, primary screen (AID 1110). The note with it: higher = more signal.
Assay [14] deals with Calmodulin-1 (Homo sapiens) (UniProt P0DP23). Briefly: small molecules binding calmodulin-1 with EGTA – biochemical, small-molecule microarray, Cy5-labelled CALM1, profiling panel (AID 1111).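 Note: labelled calmodulin applied in Tris saline Tween buffer holding calcium plus EGTA and DTT.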 Particulars: Cy5-CALM1 binding fluorescence, higher = more signal.
The target is the same in assay [15]. Put plainly: small molecules binding Ca-loaded calmodulin-1 – biochemical, small-molecule microarray, Cy5-labelled CALM1, plus calcium, artefact control for SMM control-protein annotation, profiling panel (AID 1112).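 Note: score merges spot fluorescence with signal to noise from triplicate slides.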 Particulars: Cy5-CALM1 binding fluorescence, higher = more signal.
Assay [16] in a line: probe aWnt5a binding to arrayed compounds – biochemical, biotinylated probe, 635/667 nm fluorescence, primary screen (AID 1113).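 Note: score merges 667 nm fluorescence intensity with signal-to-noise per printed feature.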 The note with it: small-molecule microarray, higher = more signal.
Assay [17] is described as follows: probe aShh binding to arrayed compounds – biochemical, biotinylated probe, 635/667 nm fluorescence, primary screen (AID 1114).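 Note: probe is biotin-labelled aShh protein from a stem cell growth factor screen; measures binding of labelled protein to compounds printed on the slide; score merges feature fluorescence at 667 nm with signal-to-noise.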 The note with it: small-molecule microarray, higher = more signal.
Assay [18] in a line: probe aNog binding to arrayed compounds – biochemical, biotinylated probe, 635/667 nm fluorescence, primary screen (AID 1115).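 Note: probe is biotinylated aNog protein used at 0.15 µg/mL for 1 h at 4 C; z-score combines 667 nm fluorescence of each spot with its signal to noise.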 The note with it: small-molecule microarray, higher = more signal.
For assay [19], the target named is Torsin-1A-interacting protein 1 (Homo sapiens) (UniProt Q5JTV8). Put plainly: compound microarray binding of lysate hLAP1 – cell lysate, small-molecule microarray, COS7 lysate, 635/667 nm fluorescence, primary screen (AID 1116). The note with it: 635 nm fluorescence, higher = more signal.
The target of assay [20] is Alpha-bungarotoxin (Bungarus multicinctus) (UniProt P60615). Put plainly: compounds binding labelled alpha-BTX control protein – biochemical, small-molecule microarray, Alexa647 label, 635/667 nm fluorescence, artefact control for SMM control protein annotation, profiling panel (AID 1117). The note with it: alpha-BTX-A647 binding fluorescence, higher = more signal.
Chain of Alpha-bungarotoxin (Bungarus multicinctus) (P60615 whole entry, looked up): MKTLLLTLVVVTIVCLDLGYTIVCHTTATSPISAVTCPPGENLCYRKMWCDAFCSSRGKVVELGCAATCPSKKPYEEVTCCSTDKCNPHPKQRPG

Chain of Dickkopf-related protein 1 (Homo sapiens) (O94907 whole entry, looked up): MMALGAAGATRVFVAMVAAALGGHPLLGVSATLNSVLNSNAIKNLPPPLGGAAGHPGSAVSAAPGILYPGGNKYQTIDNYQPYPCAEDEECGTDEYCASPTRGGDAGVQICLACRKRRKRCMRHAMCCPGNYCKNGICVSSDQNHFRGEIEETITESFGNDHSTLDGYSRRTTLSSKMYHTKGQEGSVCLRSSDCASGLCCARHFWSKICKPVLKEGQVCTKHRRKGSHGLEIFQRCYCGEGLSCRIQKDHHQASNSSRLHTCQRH
Chain of Torsin-1A-interacting protein 1 (Homo sapiens) (Q5JTV8 whole entry, looked up): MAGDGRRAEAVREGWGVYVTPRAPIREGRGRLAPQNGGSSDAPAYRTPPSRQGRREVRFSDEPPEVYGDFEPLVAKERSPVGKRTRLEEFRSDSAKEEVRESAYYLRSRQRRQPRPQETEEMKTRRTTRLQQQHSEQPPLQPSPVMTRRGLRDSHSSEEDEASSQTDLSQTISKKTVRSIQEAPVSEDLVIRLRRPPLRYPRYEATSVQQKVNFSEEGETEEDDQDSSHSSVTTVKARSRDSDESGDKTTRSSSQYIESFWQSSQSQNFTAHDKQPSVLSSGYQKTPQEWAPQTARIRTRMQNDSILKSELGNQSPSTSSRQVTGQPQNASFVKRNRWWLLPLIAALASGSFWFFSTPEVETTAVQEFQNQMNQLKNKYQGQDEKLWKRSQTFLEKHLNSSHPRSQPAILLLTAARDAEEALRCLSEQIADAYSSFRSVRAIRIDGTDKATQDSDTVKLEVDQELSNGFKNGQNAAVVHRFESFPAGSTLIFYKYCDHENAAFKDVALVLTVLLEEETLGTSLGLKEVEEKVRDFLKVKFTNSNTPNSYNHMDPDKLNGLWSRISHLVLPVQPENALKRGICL
Chain of Follistatin-related protein 3 (Homo sapiens) (O95633 whole entry, looked up): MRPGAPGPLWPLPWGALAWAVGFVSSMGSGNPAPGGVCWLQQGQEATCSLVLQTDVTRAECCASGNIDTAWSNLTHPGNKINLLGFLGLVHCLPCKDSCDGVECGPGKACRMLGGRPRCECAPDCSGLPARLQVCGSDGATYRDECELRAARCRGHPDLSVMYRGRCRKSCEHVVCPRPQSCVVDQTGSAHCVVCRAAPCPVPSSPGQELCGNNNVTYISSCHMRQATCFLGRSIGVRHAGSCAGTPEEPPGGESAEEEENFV
Chain of Epidermal growth factor receptor (Homo sapiens) (P00533 whole entry, looked up): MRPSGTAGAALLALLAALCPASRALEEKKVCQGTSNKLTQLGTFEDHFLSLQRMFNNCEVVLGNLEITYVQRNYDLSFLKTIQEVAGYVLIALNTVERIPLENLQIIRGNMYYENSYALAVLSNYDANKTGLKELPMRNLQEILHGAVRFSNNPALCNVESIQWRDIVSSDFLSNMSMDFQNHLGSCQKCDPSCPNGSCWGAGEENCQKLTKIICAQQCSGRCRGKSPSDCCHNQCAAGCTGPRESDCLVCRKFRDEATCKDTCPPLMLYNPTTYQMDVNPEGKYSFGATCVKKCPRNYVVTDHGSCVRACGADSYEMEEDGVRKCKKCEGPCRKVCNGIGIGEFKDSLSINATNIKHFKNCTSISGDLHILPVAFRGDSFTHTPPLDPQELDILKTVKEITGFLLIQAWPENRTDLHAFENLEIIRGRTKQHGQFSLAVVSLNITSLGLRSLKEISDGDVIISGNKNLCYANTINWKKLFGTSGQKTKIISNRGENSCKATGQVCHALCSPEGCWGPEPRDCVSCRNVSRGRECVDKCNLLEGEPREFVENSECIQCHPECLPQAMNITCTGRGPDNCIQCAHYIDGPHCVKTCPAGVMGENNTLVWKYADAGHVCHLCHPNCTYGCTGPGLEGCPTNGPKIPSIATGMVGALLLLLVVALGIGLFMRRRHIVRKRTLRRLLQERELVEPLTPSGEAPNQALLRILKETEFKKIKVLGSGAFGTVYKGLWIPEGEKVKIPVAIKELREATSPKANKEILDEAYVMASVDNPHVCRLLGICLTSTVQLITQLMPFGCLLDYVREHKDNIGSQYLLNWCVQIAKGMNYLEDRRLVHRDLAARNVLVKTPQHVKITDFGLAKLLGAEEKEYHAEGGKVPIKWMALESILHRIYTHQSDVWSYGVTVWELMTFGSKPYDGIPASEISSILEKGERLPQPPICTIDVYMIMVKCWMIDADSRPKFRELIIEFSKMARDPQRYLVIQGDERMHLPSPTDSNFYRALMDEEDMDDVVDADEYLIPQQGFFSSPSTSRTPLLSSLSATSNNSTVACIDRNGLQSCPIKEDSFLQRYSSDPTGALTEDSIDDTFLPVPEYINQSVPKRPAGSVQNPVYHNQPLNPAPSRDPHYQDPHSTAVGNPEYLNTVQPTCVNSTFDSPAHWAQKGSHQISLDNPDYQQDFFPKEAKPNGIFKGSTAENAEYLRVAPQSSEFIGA
Chain of Fibroblast growth factor 10 (Homo sapiens) (O15520 whole entry, looked up): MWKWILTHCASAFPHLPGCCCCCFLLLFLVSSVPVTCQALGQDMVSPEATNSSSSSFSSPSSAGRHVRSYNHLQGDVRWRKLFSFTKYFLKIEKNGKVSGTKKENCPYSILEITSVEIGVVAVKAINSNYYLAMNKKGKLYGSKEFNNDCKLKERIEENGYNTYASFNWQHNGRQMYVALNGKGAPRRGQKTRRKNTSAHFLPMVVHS
Chain of Left-right determination factor 2 (Homo sapiens) (O00292 whole entry, looked up): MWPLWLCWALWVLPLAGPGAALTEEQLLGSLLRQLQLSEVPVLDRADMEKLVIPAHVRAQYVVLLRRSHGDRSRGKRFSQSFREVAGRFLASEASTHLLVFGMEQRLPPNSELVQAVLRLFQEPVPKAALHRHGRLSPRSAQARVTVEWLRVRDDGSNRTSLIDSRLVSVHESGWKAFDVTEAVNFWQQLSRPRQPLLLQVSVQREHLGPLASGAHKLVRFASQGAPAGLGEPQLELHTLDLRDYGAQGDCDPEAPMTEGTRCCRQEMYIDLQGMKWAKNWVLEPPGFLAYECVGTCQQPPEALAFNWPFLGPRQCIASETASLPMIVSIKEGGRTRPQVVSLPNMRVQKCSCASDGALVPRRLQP

With `O=C(c1ccccc1)N1Cc2ccccc2C[C@@]2(COC(c3ccc(OCCCO)cc3)=N2)C1=O`, the composite z-score in assay [1] stood at 1.5; in assay [2], 0.298; in [3] it was 0.657; in assay [5] it was 1.1; in assay [6], 1.29; in assay [7] it was 0.0545. Further, the composite z-score in [8] turned out to be 0.796; in [9], 0.146; in assay [10], 0.7; in assay [11], 1.4; in [13] it was 0.252; in assay [14], 1.32. Also, the composite z-score in assay [15] is 0.566; in assay [16] it was -0.0512; in assay [17] it was 0.184; in [18] it was -0.486; in [19], 1.31; in [20] it was 1.83. Moreover, the results for the z-score in assay [4] and in assay [12] were 0.372 (inactive) and -1.25, respectively.
For `CCCCCN1CC=CC23O[C@@H]4C=CCCOC(=O)C4[C@H]2C(=O)N(CCCCCO)[C@@H]3C1=O` (stereo not given in full), the composite z-score in [1] is -0.158; in [2] it was -0.287; in assay [3], 0.249; in assay [5] it was -0.8; in assay [6], -0.299; in assay [7], -1.16. For the same compound, the composite z-score was -1.15 in assay [8]; -0.503 in assay [9]; 0.516 in assay [10]; -0.168 in assay [11]; -0.368 in [13]; -0.339 in assay [14]. Also, the composite z-score in assay [15] is -0.578; in assay [16], -0.096; in [17], -0.243; in [18] it was -0.178; in [19] it was 0.884; in [20], -0.99. For the same compound, the z-score in assay [4] was -0.978 (inactive); in [12], -0.605.
For `COCCOC(=O)N1C(=O)[C@@]2(c3cc(C#Cc4ccc(OC)cc4)ccc31)[C@H](c1ccc(OCCO)cc1)N1[C@H](c3ccccc3)[C@H](c3ccccc3)OC(=O)[C@H]1[C@@H]2C(=O)N1CCN(c2ncccn2)CC1`, the composite z-score was -0.0214 in assay [1]; 0.775 in assay [2]; 0.257 in [3]; 0.703 in assay [5]; 1.28 in assay [6]; 0.667 in assay [7]. Besides, the composite z-score in assay [8] was 1.27; in assay [9], 1.28; in assay [10], -0.0857; in assay [11], 0.819; in assay [13], 1.08; in assay [14], 1.12. Further, the composite z-score in [15] is 0.715; in assay [16], -0.0585; in assay [17], -0.26; in assay [18], 0.0308; in assay [19], 0.391; in [20], 0.953. Moreover, the z-score is -0.449 (inactive) in [4] and -1.45 in assay [12].
As to `COCCCNC(=O)[C@@H]1c2ccccc2C(=O)N(Cc2ccccc2Cl)[C@H]1c1ccc(CO)cc1`, the composite z-score in assay [1] came out at 0.471; in [2] it was 0.167; in [3], 0.199; in assay [5], 0.629; in assay [6] it was 1.17; in [7], 0.245. Also, the composite z-score in [8] was 0.715; in [9], 0.412; in assay [10], 0.975; in assay [11], 0.867; in [13], 0.67; in assay [14], -0.48. The composite z-score is -0.613 in [15]; -0.0792 in assay [16]; 0.0684 in [17]; -0.382 in assay [18]; 1.51 in [19]; -0.195 in assay [20]. Further, the z-score in assay [4] was 0.5 (inactive); in [12], 0.318.
Turning to `CO[C@H]1O[C@H](CO)[C@@H](OC(=O)Nc2ccccc2)[C@H](OC(=O)Nc2ccccc2)[C@@H]1OC(=O)Nc1ccccc1`, the composite z-score in assay [1] is 1.48; in assay [2], -0.136; in assay [3], -0.103; in [5], 1.44; in assay [6], 1.3; in assay [7], 1.12. In addition, the composite z-score came out at 1.11 in assay [8]; 0.439 in [9]; 0.0784 in assay [10]; 1.39 in [11]; 0.179 in assay [13]; 0.928 in [14]. Further, the composite z-score was -0.136 in [15]; 0.111 in assay [16]; -0.0793 in assay [17]; -0.541 in assay [18]; 0.835 in assay [19]; 0.796 in assay [20]. Besides, the z-score in [4] was -1.29 (inactive); in [12], -1.93.
